Compound activity: PubChem BioAssay, National Center for Advancing Translational Sciences (NCATS)
Most compounds without a hit are left out; they make up all but 19% or so of the library.
TDP1 cell noCPT: qHTS for Inhibitors of human tyrosyl-DNA phosphodiesterase 1 (TDP1): qHTS in cells in absence of CPT | DT40 Tdp1-/- hTDP1 cells, no CPT, ATP luminescence, 48 h | Potency, µM (doses to about 46.2 µM), without a hit: top-dose activity change, negative = growth inhibition, most hits filed as inhibitors | 420,000 tested, 15% active | AID 686978, 2013; also: potency is read from the fitted curve at half-maximal effect; nearly all actives have a fitted effect of over 55% in size
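Chicken DT40 Tdp1-/- cells complemented with human TDP1, screened without camptothecin (DMSO vehicle only), 400 cells/well. Compounds pin-transferred, cells incubated at 37 °C for at least 48 hr. Growth read as ATP-dependent luminescence (CellTiter-Glo, 30 min at RT).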
IL-1B inflam inh: inhibitors of inflammasome signaling (IL-1 beta secretion); 360,000 tested, 4.7% active; THP-1 LPS/ATP IL-1B secretion, AlphaLISA, 16 h; active compounds read low; AID 743279; activity change, % at 57.5 µM; in the data active = activity change below about -50%; inconclusive = mostly about -30% to -49%
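Secreted IL-1B measured by AlphaLISA bead assay after 16 h compound exposure of THP-1 cells; compounds (final up to 57.5 uM) added 1 h before LPS (250 ng/mL) and ATP (1.25 mM) stimulation; lower signal means less secretion.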
TDP1 inh: inhibitors of human tyrosyl-DNA phosphodiesterase TDP1; Q9NUW8; recombinant TDP1, AlphaScreen DNA substrate cleavage; Potency, µM (titrated, usually from 130 µM), inactives show top-dose activity change, negative = inhibition, actives largely listed as inhibitors; 350,000 tested, 0.28% active; AID 485290; also: potency is read from the fitted curve at half-maximal effect; nearly all actives have a fitted effect of over 40% in size
Target sequence (Q9NUW8 whole entry, looked up): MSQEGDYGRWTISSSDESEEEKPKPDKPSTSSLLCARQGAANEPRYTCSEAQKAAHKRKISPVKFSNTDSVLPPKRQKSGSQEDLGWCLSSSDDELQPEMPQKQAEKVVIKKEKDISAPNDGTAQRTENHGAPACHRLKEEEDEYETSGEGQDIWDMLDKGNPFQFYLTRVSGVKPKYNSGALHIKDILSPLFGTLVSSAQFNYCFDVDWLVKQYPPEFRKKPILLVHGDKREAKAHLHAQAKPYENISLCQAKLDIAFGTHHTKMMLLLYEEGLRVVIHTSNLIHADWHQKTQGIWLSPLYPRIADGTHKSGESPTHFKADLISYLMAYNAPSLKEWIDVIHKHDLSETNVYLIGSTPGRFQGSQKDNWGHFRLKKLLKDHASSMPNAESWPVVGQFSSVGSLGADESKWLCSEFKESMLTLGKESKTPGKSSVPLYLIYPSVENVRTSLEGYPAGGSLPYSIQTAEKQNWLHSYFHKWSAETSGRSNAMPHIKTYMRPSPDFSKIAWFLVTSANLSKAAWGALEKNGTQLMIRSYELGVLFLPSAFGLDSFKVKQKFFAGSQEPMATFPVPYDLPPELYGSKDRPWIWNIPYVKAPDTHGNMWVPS
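Recombinant human Tdp1 (E. coli-expressed, 1 nM final) preincubated with compounds 15 min at room temperature, then 5'-biotin/3'-phosphotyrosine-FITC DNA substrate (15 nM final) added for 5 min. AlphaScreen beads (10 ug/ml final) added 10 min; cleavage lowers signal.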
TDP1 cell CPT: growth inhibition of DT40 Tdp1-/-;hTDP1 cells with camptothecin (screen for TDP1 inhibitors) | chicken DT40 Tdp1-/-;hTDP1 cells + 20 nM CPT, ATP luminescence, 48 h | Potency, µM (top dose mostly 46.2 µM), inactives show at the top dose activity change, negative = growth inhibition, hits mostly inhibitors | 420,000 tested, 12% active | AID 686979; also: potency is read from the fitted curve at half-maximal effect; nearly all actives have a fitted effect of over 55% in size
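Cell growth measured by CellTiter-Glo luminescence after a minimum 48 h, 37 C compound exposure with 20 nM CPT in Tdp1-knockout DT40 cells stably expressing hTDP1, seeded 400/well; qHTS titration format.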
Giardia killer: kills Giardia lamblia; Giardia lamblia trophozoite viability; activity change, % at 7.66 µM, hits read low; 340,000 tested, 0.15% active; in the data active = activity change below about -80%; inconclusive = between about -30% and that limit;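 also: parasites exposed to compound for two days anaerobically before the ATP read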
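ATP-content bioluminescence gauges trophozoite survival. Cells (100/well) receive compound and incubate anaerobically for 48 hrs at 37 deg C; detection reagent follows for 15-30 min at room temperature.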
ELG1 repair inh: inhibitors of ELG1-dependent DNA repair in HEK293T cells; HEK293T ELG1-luciferase reporter, luminescence, 16 h; DNA damage induced by 5-fluorouridine; Potency, µM (highest dose often 46.1 µM), without a hit: at the highest dose activity change, negative = inhibition, usual class: inhibitors; 330,000 tested, 2.3% active; also: potency is read from the fitted curve at half-maximal effect; nearly all actives have a fitted effect of over 55% in size
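Luminescence from the luciferase reporter, measured 30 min after ONE-Glo reagent at room temperature, was the read-out. Beforehand, 2,000 cells per well were exposed for 16 hr at 37 °C to 5-fluorouridine together with compound or vehicle.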
The depositor's hits bear a star; ? = inconclusive; nt = not tested or not shown; [ ] = another dose, or the depositor's remark. Unless noted, calls follow the shape of the dose curve; as a rule, active = well fitted curve in the direction sought with a large enough effect; inconclusive = small, poorly fitted or top-dose-only effect, or another doubt; inactive = no such curve, though single readings can be large; an effect the other way counts as inactive or inconclusive. % is scaled to controls: 0 for no effect and ±100 for the full control effect.

SMILES	TDP1 cell noCPT	IL-1B inflam inh	TDP1 inh	TDP1 cell CPT	Giardia killer	ELG1 repair inh
COC(=O)c1ccc(CSc2nc3c([nH]c4ccccc43)c(=O)n2-c2ccc(OC)cc2)o1	18µM*	nt	3%	18µM*	nt	nt
CN(C)c1ccc(/C=C2\C(=O)Nc3ccccc32)cc1	16µM*	nt	23%[56.1 µM]	16µM*	nt	nt
Cc1cccc(N(Cc2ccccc2)C(=O)C2CCN(C(=O)c3ccccc3C)CC2)c1	5.8µM*	0	3%	12µM*	-1	-19%
Cc1cc2c(sc3ccccc32)c(C)n1	?	30	8%	-16%	17	0%
CCOC(=O)c1cc(N2CCCCC2)nc2ccccc12	?	5	nt	23µM*	-20	nt
C#CCOCCOCCOCCNc1nc(N2CCN(C(=O)CCCCCCCCCCNC(=O)[C@H](CCCCN)n3cc(CCCC(=O)O)nn3)CC2)nc(N2CCN(C(=O)CCCCCCCCCCNC(=O)[C@@H]([C@H](C)O)n3cc(C)nn3)CC2)n1	-1%	0	10%	-10%	-18	-24%
CC1(C)CC(NS(=O)(=O)c2ccc3ccccc3c2)CC(C)(C)N1	-7%	-21	1%	8%	-5	-3%
O=C(c1cccc2ccccc12)N1CCN(c2ccc([N+](=O)[O-])c(N3CCOCC3)c2)CC1	21µM*	-1	7%	9.2µM*	1	?
CCOC(=O)c1c(C)[nH]c(C)c1S(=O)(=O)N1CCC(C(=O)NCc2ccc(F)cc2)CC1	-7%	nt	3%	-11%	nt	nt
CC1C(=O)N(Cc2cn(Cc3ccco3)nn2)CCS(=O)(=O)N1Cc1ccc(-c2ccncc2)cc1 (configuration not stated)	21µM*	6	nt	?	nt	nt
CCN(CC)S(=O)(=O)c1ccc2c(c1)N(CC(=O)NCCc1ccc(OC)c(OC)c1)C(=O)CO2	-27%	nt	9%	-27%	nt	nt
CCOC(=O)C1(CCOc2ccccc2)CCN(Cc2cccc(-n3cccn3)c2)CC1	16µM*	3	5%	16µM*	11	?
Cc1ccc(F)cc1NC(=O)Cn1c(C)cc(C)c(C#N)c1=O	2%	nt	6%	21µM*	nt	nt
COc1cccc(-n2c(=O)c3c(C)c(C(=O)N(C)C)sc3n(Cc3ccc(F)cc3Cl)c2=O)c1	18µM*	nt	4%	?	nt	nt
CCN1C(=O)[C@H]2[C@@H](c3ccc(-c4cccc(Cl)c4)c(OC)c3)N[C@@](Cc3ccccc3)(C(=O)OC)[C@H]2C1=O	18µM*	?	0%	?	12	10%
COC(=O)c1cc(S(=O)(=O)N2CCCCCC2)c[nH]1	-11%	11	nt	2%	-30	11%
CCCCCC(=O)NCc1c(C(F)(F)F)nn(C)c1N1CCOCC1	6%	31	3%	21%	4	-17%
CCOc1ccc2nc(NC(=O)c3ccc(OCC4CCCO4)cc3)sc2c1 (configuration not stated)	5.8µM*	-19	1%	4.1µM*	-3	?
CN1CCN(S(=O)(=O)c2ccc(Br)s2)CC1	1%	-11	3%	-14%	-11	-8%
O=C(OCn1ncc(Br)c(Br)c1=O)c1ccc(F)cc1	1µM*	-97*	2%	1µM*	-13	?
CC1(C)CNC(=O)CC(C)(C)N1	23%	19	2%	-10%	-2	-7%
CCNc1nc(NCC)nc(-n2nc(C)cc2C)n1	2.6µM*	-2	0%	2.3µM*	?	?
COc1cc(/C=C/c2ccc3cccc([N+](=O)[O-])c3n2)ccc1OCC#N	3.7µM*	-13	5%	5.8µM*	-21	23µM*
CC(=O)C1(O)CCC2C3CC(C)C4=CC(=O)C=CC4(C)C3(F)C(O)CC21C (configuration not stated)	-28%	-54*	nt	?	7	nt
O=C1Nc2ccccc2/C1=C/c1cccnc1	?	-65*	1%	?	0	-6%
